Results as given in PubChem BioAssay (NCATS).
Results filed as inconclusive are left out. Activity calls are given as the source filed them. Unless noted, calls follow the shape of the dose curve; as a rule, active = well fitted curve in either direction with a large enough effect (not every such curve was filed as active); inconclusive = small, poorly fitted or top-dose-only effect, or another doubt; inactive = flat fitted curve, though single readings scatter.

Experiments:
[1] = AP1 Signaling Pathway (AID 357); conditions: ME-180 AP-1-bla reporter, EGF-induced, beta-lactamase ratio, 5 h; at 17.2 µM (top of the series) unless noted;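 also: ME-180 reporter cells stimulated with EGF at its EC50 level; % is scaled to controls: 0 for no effect and ±100 for the full control effect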
How it was run: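 A ratiometric CCF4 readout (405 nm excitation; 460 and 530 nm emission) quantified AP-1-driven beta-lactamase in ME-180 cells after 5 h with compound and EC50 EGF; AC50 values were derived for activators and inhibitors.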

[2] = Stat Signaling Pathway (AID 446); conditions: ME-180 (cervical carcinoma) SIE beta-lactamase reporter, IL-6 stimulated, 5 h; at 17.2 µM (top of the series) unless noted;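 also: ME-180 cervical cancer cells given 40 pM IL-6 alongside compound; SIE-controlled beta-lactamase reporter measured as 460/530 nm FRET emission ratio; % is scaled to controls: 0 for no effect and ±100 for the full control effect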
How it was run: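 Emission at 460 and 530 nm (excitation 405 nm) reports SIE-controlled beta-lactamase in ME-180 cells. Cells received compound with 40 pM IL-6 for 5 hrs at 37 C; data scaled between 300 pM IL-6 and 125 nM JAK-inhibitor controls.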

[3] = molecular target: Glucocorticoid receptor (Homo sapiens) (UniProt P04150); test: GR-GFP Redistribution (AID 450;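 active = compounds whose dose series gives a full or clear partial fitted curve of increased nuclear translocation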; also: potency is read from the fitted curve at half-maximal effect)
[4] = molecular target: Glucocorticoid receptor (Homo sapiens) (UniProt P04150); test: GR-EFC Redistribution (AID 451; calls by dose curve; also: potency is read from the fitted curve at half-maximal effect); conditions: CHO-K1 GR-EFC translocation, beta-gal luminescence, 2 h
How it was run: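 CHO-K1 cells expressing nuclear EA and GR-ED fragments of b-gal; compounds titrated up to 46 uM final, 2 h at 37 C. GR nuclear translocation read as complemented b-gal luminescence after 1 h RT detection.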

[5] = molecular target: Mitogen-activated protein kinase 10 (Mus musculus) (UniProt Q61831); test: JNK3 AlphaScreen Assay (AID 530);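 also: kinase came from lysate of stimulated human HepG2 cells; signal reports phosphorylation of biotinylated GST-cJun 1-79 at Ser73 with 10 µM ATP; % is scaled to controls: 0 for no effect and ±100 for the full control effect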
How it was run: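 Activity was read by AlphaScreen after JNK3-containing HepG2 lysate (cytokine pre-activated) phosphorylated biotinylated GST-cJun with 10 uM ATP at room temperature. Phospho-Ser73 cJun antibody with Protein-A acceptor beads provided detection.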

[6] = molecular target: 3',5'-cyclic-AMP phosphodiesterase 4B (Homo sapiens) (UniProt Q07343); test: qHTS Assay for Inhibitors of PDE-IV (AID 607; active = well fitted activation curve with a large enough effect in the main read-out, with a control signal flat, not every such curve was filed as active; also: % of control where 0% means no effect)
How it was run: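 The readout is membrane depolarisation from a cAMP-sensing CNG channel, detected with a potential dye at ex 535/em 590. Cells were HEK293-derived (endogenous PDE-IV) at 1000 cells/well, titrated up to 22.9 uM final.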

Sequence of Glucocorticoid receptor (Homo sapiens) (P04150 whole entry, looked up, the tested form may be a part): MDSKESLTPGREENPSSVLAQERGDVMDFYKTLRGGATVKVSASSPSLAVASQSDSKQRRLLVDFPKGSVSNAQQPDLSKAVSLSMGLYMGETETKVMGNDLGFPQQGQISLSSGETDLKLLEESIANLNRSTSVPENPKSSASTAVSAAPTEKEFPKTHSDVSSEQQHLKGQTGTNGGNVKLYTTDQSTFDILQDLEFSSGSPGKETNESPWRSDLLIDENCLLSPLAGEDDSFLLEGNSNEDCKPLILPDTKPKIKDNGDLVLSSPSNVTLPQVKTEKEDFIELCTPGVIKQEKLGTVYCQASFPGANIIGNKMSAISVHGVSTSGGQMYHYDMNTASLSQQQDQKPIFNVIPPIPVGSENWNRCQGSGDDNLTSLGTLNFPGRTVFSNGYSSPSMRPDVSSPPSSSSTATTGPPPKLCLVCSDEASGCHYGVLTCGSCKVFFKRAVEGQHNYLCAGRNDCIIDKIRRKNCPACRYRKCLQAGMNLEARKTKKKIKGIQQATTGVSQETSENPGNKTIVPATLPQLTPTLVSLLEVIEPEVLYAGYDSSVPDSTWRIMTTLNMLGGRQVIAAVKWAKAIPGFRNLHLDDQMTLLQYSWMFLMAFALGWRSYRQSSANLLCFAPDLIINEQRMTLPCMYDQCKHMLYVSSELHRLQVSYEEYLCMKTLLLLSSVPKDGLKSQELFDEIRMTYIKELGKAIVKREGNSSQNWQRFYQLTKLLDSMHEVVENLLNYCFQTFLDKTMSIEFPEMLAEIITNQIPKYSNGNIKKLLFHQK
Sequence of 3',5'-cyclic-AMP phosphodiesterase 4B (Homo sapiens) (Q07343 whole entry, looked up): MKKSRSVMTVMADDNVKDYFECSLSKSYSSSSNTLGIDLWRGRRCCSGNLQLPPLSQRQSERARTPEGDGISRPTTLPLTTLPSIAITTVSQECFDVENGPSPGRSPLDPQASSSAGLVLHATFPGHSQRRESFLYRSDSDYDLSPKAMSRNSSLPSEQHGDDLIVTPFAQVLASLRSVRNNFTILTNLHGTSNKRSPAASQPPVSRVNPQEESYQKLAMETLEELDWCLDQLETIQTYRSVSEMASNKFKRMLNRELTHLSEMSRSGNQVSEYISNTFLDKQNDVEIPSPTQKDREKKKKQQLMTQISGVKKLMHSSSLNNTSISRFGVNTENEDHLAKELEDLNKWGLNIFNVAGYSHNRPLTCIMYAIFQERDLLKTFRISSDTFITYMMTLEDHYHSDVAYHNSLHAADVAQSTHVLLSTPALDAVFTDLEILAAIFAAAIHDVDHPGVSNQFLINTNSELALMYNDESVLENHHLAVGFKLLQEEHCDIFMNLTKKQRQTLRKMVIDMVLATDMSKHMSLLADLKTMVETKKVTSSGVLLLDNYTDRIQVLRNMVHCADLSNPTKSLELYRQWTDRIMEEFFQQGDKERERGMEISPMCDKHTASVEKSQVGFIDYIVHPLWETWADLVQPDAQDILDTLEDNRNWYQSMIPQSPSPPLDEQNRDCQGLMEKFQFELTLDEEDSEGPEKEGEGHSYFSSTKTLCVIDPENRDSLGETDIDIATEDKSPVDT

CCOC(=O)C1=C(C)NC(C)=C(C(=O)OC)[C@@H]1c1cccc(Cl)c1Cl
inactive: activity change, negative = inhibition [1] -13.1% | activity, negative = inhibition [2] -13.3% | Potency [3] > 20.6 µM | Potency [4] > 20.6 µM | Potency [5]

O=C(NCc1cccnc1)/C(=N\O)c1ccccc1
inactive: activity change, negative = inhibition [1] -8.53% | activity, negative = inhibition [2] 0.749% | Potency [3] > 20.6 µM

C[C@H](CCC(=O)O)[C@H]1CC[C@@H]2[C@H]3CC[C@H]4C[C@@H](O)CC[C@@]4(C)[C@H]3CC[C@]21C
inactive: activity change, negative = inhibition [1] 13.9% | activity, negative = inhibition [2] -1.14% | Potency [3] > 20.6 µM | Potency [4] > 20.6 µM | Potency [5] | Potency [6]

CC1(C)Cc2c(C#N)c(SCC(=O)c3ccccc3)nc(N3CCCC3)c2CO1
inactive: activity change, negative = inhibition [1] 24.5% | activity, negative = inhibition [2] 6.65% | Potency [3] > 20.6 µM

O=C(c1ccccc1F)N1CCC(N2CCCCCC2)CC1
inactive: activity change, negative = inhibition [1] -3.96% | activity, negative = inhibition [2] 2.78% | Potency [3] > 20.6 µM

Cc1ccc(/C(O)=C2/C(=O)C(=O)N(Cc3ccco3)C2c2cccs2)cc1 (configuration not stated)
inactive: activity change, negative = inhibition [1] 2.29% | activity, negative = inhibition [2] -12.7% | Potency [3] > 20.6 µM

CCn1cc(C(=O)NCCCN(C)C)c(=O)c2cc(F)c(N3CCN(C)CC3)cc21
inactive: activity change, negative = inhibition [1] -0.851% | activity, negative = inhibition [2] 3.71% | Potency [3] > 20.6 µM

CNC(=O)CC(C(=O)O)c1ccc(OC(C)C)cc1 (configuration not stated)
inactive: activity change, negative = inhibition [1] 5.59% | activity, negative = inhibition [2] 5.76% | Potency [3] > 20.6 µM

CCCCCCCCCCCCCCCC(O)C(N)CO (configuration not stated)
inactive: activity change, negative = inhibition [1] -23.5% | activity, negative = inhibition [2] 7.16% | Potency [3] > 20.6 µM
